Experimental data: PubChem BioAssay (NCATS)
Values joined by “and” are separate entries in the source; they are usually repeats but may differ in a detail not shown here. Identical values can stand only once. Records with an inconclusive call do not appear. Entries that show only a call come without a potency. Active and inactive are the calls of the source. Calls follow the shape of the dose curve; as a rule, active = well fitted inhibition curve with a large enough effect; inconclusive = small, poorly fitted or top-dose-only effect; inactive = flat fitted curve, though single readings scatter.

The compounds below were run on FAB9 (assay: qHTS profiling for inhibitors of Plasmodium falciparum proliferation (AID 504749; also: nearly all actives have a fitted effect of over 60% in size)). Conditions: P. falciparum in erythrocytes, SYBR Green DNA, 72 h; series mostly up to 28.7 µM.
Outline: (§1)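 Readout was DNA-dye fluorescence from lysed cultures, ex 485/em 535 nm. Parasitized red cells had grown 72 h with compound; data scaled between 0.29 uM artemisinin and DMSO wells and corrected using vehicle-only plates.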
Potency is read from the fitted curve at half-maximal effect.

SMILES | Potency
CC(=O)OO | inactive
CCCC(=O)OC(C(Cl)(Cl)Cl)P(=O)(OC)OC (stereo not drawn) | inactive
[N-]=[N+]=CC(=O)OCC(N)C(=O)O (stereo not drawn) | inactive
CC(C)CCON=O | inactive
COCC(C)N(C(=O)CCl)c1c(C)csc1C (stereo not drawn) | inactive
C[N+]1(C)CCCCC1COC(=O)C(O)(c1ccccc1)c1ccccc1 (stereo not drawn) | inactive
CCC1(c2ccccc2)C(=O)NC(=O)NC1=O | inactive
C[N+]1(C)C2CCC1CC(OC(=O)c1c[nH]c3ccccc13)C2 (stereo not drawn) | inactive
O=S(=O)(O)c1cc(O)ccc1O | inactive
FC(F)OC(F)(F)C(F)Cl (stereo not drawn) | inactive
CNC1(c2ccccc2Cl)CCCCC1=O (stereo not drawn) | inactive
c1ccc2sc(SNC3CCCCC3)nc2c1 | inactive

What follows are compounds tested on GB4 in the same assay as above. Conditions: P. falciparum in erythrocytes, SYBR Green DNA, 72 h; series mostly up to 28.7 µM.
Outline: as §1

SMILES | Potency
COc1ccc(OC)c(C(O)C(C)N)c1 (stereo not drawn) | inactive
CCON=O | inactive
CCCCCl | inactive
COC([CH2][Hg])CNC(=O)c1ccccc1OCC(=O)O (stereo not drawn) | inactive
CC(C)(O)C1C2OC(=O)C1C1(O)CC3OC34C(=O)OC2C14C (stereo not drawn) | inactive
C[CH2][Hg][S]c1ccccc1C(=O)O | 1.69 µM (active)
O=C1C2CC=CCC2C(=O)N1SC(Cl)(Cl)Cl (stereo not drawn) | inactive
N#CN | inactive
O=C1CCCCC1CN1CCCCC1 (stereo not drawn) | inactive
CN1C2CCC1CC(OC(c1ccccc1)c1ccc(Cl)cc1)C2 (stereo not drawn) | 6.01 µM (active)
COC1=CC=C2[C@H]3Cc4ccc(OC)c5c4[C@@]2(CCN3C)[C@H]1O5 | inactive
S=C=S | inactive
O=[N+]([O-])C(Br)(CO)CO | inactive
COc1ccc2c3c1O[C@H]1C(=O)CC[C@H]4[C@@H](C2)N(C)CC[C@]314 | inactive
CCCCCCCCOC(=O)c1ccccc1C(=O)OCCCCCCCC | inactive
O=C1CCO1 | inactive
O=C(CS(=O)C(c1ccccc1)c1ccccc1)NO (stereo not drawn) | inactive
C=CCN1CC[C@]23c4c5ccc(O)c4O[C@H]2[C@@H](O)C=C[C@H]3[C@H]1C5 | inactive
O=c1[nH]cc(N(CCCl)CCCl)c(=O)[nH]1 | inactive

SMILES | Potency
C/C(=C\c1csc(C)n1)[C@@H]1C[C@@H]2O[C@]2(C)CCC[C@H](C)[C@H](O)[C@@H](C)C(=O)C(C)(C)[C@@H](O)CC(=O)O1 | 0.0019 µM (active)
CCC(N)Cc1c[nH]c2ccccc12 (stereo not drawn) | inactive
C#CC(C)(O)CC (stereo not drawn) | inactive
CCCCNCC(O)c1ccc(O)cc1 (stereo not drawn) | inactive
O[C@H]1[C@H]2[C@H](O)CCCN2C[C@H]1O | inactive
C=CCN1CCC23c4c5ccc(O)c4O[C@H]2C(=O)CC[C@@]3(O)C1C5 (stereo partly drawn) | inactive
CC(=O)OO | inactive
CCCC(=O)OC(C(Cl)(Cl)Cl)P(=O)(OC)OC (stereo not drawn) | inactive
[N-]=[N+]=CC(=O)OCC(N)C(=O)O (stereo not drawn) | inactive
CC(C)CCON=O | inactive
CC(C)(C)c1cc(O)ccc1O | 3.79 µM (active) and 12 µM (active)
COCC(C)N(C(=O)CCl)c1c(C)csc1C (stereo not drawn) | inactive
C[N+]1(C)CCCCC1COC(=O)C(O)(c1ccccc1)c1ccccc1 (stereo not drawn) | inactive
CCC1(c2ccccc2)C(=O)NC(=O)NC1=O | inactive
C[N+]1(C)C2CCC1CC(OC(=O)c1c[nH]c3ccccc13)C2 (stereo not drawn) | inactive
FC(F)OC(F)(F)C(F)Cl (stereo not drawn) | inactive
CNC1(c2ccccc2Cl)CCCCC1=O (stereo not drawn) | 12 µM (active)
c1ccc2sc(SNC3CCCCC3)nc2c1 | inactive

The compounds below were run on HB3 in the same assay as above. Conditions: P. falciparum in erythrocytes, SYBR Green DNA, 72 h; series mostly up to 28.7 µM.
Outline: as §1

SMILES | Potency
COc1ccc(OC)c(C(O)C(C)N)c1 (stereo not drawn) | inactive
CCON=O | inactive
CCCCCl | inactive
COC([CH2][Hg])CNC(=O)c1ccccc1OCC(=O)O (stereo not drawn) | inactive
CC(C)(O)C1C2OC(=O)C1C1(O)CC3OC34C(=O)OC2C14C (stereo not drawn) | inactive
C[CH2][Hg][S]c1ccccc1C(=O)O | 2.24 µM (active)
O=C1C2CC=CCC2C(=O)N1SC(Cl)(Cl)Cl (stereo not drawn) | inactive
N#CN | inactive
O=C1CCCCC1CN1CCCCC1 (stereo not drawn) | inactive
CN1C2CCC1CC(OC(c1ccccc1)c1ccc(Cl)cc1)C2 (stereo not drawn) | 12.6 µM (active)
COC1=CC=C2[C@H]3Cc4ccc(OC)c5c4[C@@]2(CCN3C)[C@H]1O5 | inactive
S=C=S | inactive
O=[N+]([O-])C(Br)(CO)CO | inactive
COc1ccc2c3c1O[C@H]1C(=O)CC[C@H]4[C@@H](C2)N(C)CC[C@]314 | inactive
CC(=O)O[C@H]1CC[C@H]2[C@@H]3CCC4=CC(=O)CCC4=C3C=C[C@]12C | inactive
CCCCCCCCOC(=O)c1ccccc1C(=O)OCCCCCCCC | inactive
O=C1CCO1 | inactive
O=C(CS(=O)C(c1ccccc1)c1ccccc1)NO (stereo not drawn) | inactive
C=CCN1CC[C@]23c4c5ccc(O)c4O[C@H]2[C@@H](O)C=C[C@H]3[C@H]1C5 | inactive
O=c1[nH]cc(N(CCCl)CCCl)c(=O)[nH]1 | inactive

SMILES | Potency
C/C(=C\c1csc(C)n1)[C@@H]1C[C@@H]2O[C@]2(C)CCC[C@H](C)[C@H](O)[C@@H](C)C(=O)C(C)(C)[C@@H](O)CC(=O)O1 | 0.0009 µM (active)
CCC(N)Cc1c[nH]c2ccccc12 (stereo not drawn) | inactive
C#CC(C)(O)CC (stereo not drawn) | inactive
CCCCNCC(O)c1ccc(O)cc1 (stereo not drawn) | inactive
O[C@H]1[C@H]2[C@H](O)CCCN2C[C@H]1O | inactive
C=CCN1CCC23c4c5ccc(O)c4O[C@H]2C(=O)CC[C@@]3(O)C1C5 (stereo partly drawn) | inactive
CC(=O)OO | inactive
CCCC(=O)OC(C(Cl)(Cl)Cl)P(=O)(OC)OC (stereo not drawn) | inactive
[N-]=[N+]=CC(=O)OCC(N)C(=O)O (stereo not drawn) | inactive
CC(C)CCON=O | inactive
CC(C)(C)c1cc(O)ccc1O | 10 µM (active)
COCC(C)N(C(=O)CCl)c1c(C)csc1C (stereo not drawn) | inactive
C[N+]1(C)CCCCC1COC(=O)C(O)(c1ccccc1)c1ccccc1 (stereo not drawn) | inactive
CCC1(c2ccccc2)C(=O)NC(=O)NC1=O | inactive
C[N+]1(C)C2CCC1CC(OC(=O)c1c[nH]c3ccccc13)C2 (stereo not drawn) | inactive
O=S(=O)(O)c1cc(O)ccc1O | inactive
FC(F)OC(F)(F)C(F)Cl (stereo not drawn) | inactive
CNC1(c2ccccc2Cl)CCCCC1=O (stereo not drawn) | inactive
c1ccc2sc(SNC3CCCCC3)nc2c1 | inactive
